Screens: PubChem BioAssay, The Scripps Research Institute Molecular Screening Center
Fam108B inh – mouse Fam108B serine hydrolase inhibitors, primary screen, counter-screen for RBBP9 inhibitor project, biochemical, fluorescence polarization. 0.33% of 300,000 active. recombinant Fam108B, FP-Rh probe fluorescence polarization. inhibition, % at 9.51 µM;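 active = inhibition above the screen mean inhibition plus 3 SD, computed separately per campaign, cut at about 18% in these data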;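 note: inhibitors lower polarization as less probe binds the enzyme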
PAFAH1B2 inh – PAFAH1B2 enzyme inhibitors, primary screen, biochemical, fluorescence polarization, human. Platelet-activating factor acetylhydrolase IB subunit alpha2 (Homo sapiens), P68402. recombinant PAFAH1B2, FP-rhodamine activity probe. inhibition, % at 3.39 µM. 1.2% of 340,000 active. AID 492953, 2010;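 active = inhibition above the mean of all tested compounds plus 3 SD, cut at about 24% in these data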;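 note: 0% = enzyme with DMSO and 100% = wells lacking PAFAH1B2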
Target sequence (P68402 whole entry, looked up): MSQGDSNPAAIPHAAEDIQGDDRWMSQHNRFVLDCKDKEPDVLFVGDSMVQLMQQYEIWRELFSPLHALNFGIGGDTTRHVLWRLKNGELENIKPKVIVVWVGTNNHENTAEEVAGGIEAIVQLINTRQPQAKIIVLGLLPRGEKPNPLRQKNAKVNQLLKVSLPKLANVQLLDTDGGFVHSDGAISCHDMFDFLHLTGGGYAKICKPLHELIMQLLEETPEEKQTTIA
pPAFAH inh – pPAFAH enzyme inhibitors, primary screen, biochemical, fluorescence polarization, human; 1.5% of 330,000 active; inhibition, % at 3.39 µM; recombinant pPAFAH, FP-rhodamine probe fluorescence polarization;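 active = inhibition above the mean inhibition across the screen plus 3 SD, cut at about 25% in these data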;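 note: inhibitors block binding of the rhodamine activity-based probe so polarization drops; 0% = enzyme with DMSO and 100% = wells lacking pPAFAH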
PAFAH2 inh – PAFAH2 enzyme inhibitors, primary screen, biochemical, fluorescence polarization, human; Platelet-activating factor acetylhydrolase 2, cytoplasmic (Homo sapiens), Q99487; recombinant PAFAH2, FP-rhodamine activity probe; inhibition, % at 3.39 µM; 0.99% of 340,000 active; AID 492956, 2010;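 active = inhibition above the mean over all tested compounds plus 3 SD, cut at about 30% in these data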;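 note: inhibitors block probe labeling of enzyme so polarization drops; 0% = enzyme with DMSO and 100% = wells lacking PAFAH2 protein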
PME-1 primary – PME-1 inhibitors via competitive probe labeling, primary screen, biochemical, fluorescence polarization, FP-Rh probe, HTS | Protein phosphatase methylesterase 1 (Homo sapiens), Q9Y570 | recombinant PME-1 | inhibition, % at 5.9 µM | 0.53% of 320,000 active | AID 2130, 2009;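 active = inhibition above the campaign mean of all compounds plus 3 SD, cut at about 26% in these data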;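 note: competitive labeling of PME-1 active site by serine hydrolase directed probe; 0% = PME-1 with DMSO and 100% = wells lacking PME-1 enzyme; inhibitors block probe labeling so polarization falls and inhibition rises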
Target sequence (Q9Y570 whole entry, looked up): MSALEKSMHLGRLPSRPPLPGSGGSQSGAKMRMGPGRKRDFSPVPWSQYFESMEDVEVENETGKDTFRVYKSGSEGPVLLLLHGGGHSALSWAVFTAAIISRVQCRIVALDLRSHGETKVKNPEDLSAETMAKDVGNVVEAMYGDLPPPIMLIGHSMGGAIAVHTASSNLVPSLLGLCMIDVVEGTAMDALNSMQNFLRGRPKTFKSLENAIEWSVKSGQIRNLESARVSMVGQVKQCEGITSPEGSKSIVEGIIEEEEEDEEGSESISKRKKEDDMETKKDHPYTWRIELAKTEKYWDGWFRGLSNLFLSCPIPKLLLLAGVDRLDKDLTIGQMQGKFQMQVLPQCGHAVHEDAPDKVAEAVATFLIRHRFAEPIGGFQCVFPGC
PAFAH1B3 inh – PAFAH1B3 enzyme inhibitors, primary screen, biochemical, fluorescence polarization, human; 0.28% of 340,000 active; recombinant PAFAH1B3, FP-rhodamine probe; inhibition, % at 3.39 µM;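 active = inhibition above the screen-wide average of all tested compounds plus 3 SD, cut at about 25% in these data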;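 note: 0% = enzyme with DMSO only and 100% = wells lacking PAFAH1B3 protein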
* marks the source's active call; other numbers are inactive results; · = not tested or not shown. Compounds with a hit are over-represented: about 2.8% of the library has one in this group of screens.

SMILES	Fam108B inh	PAFAH1B2 inh	pPAFAH inh	PAFAH2 inh	PME-1 primary	PAFAH1B3 inh
O=C(COC(=O)c1ccccn1)Nc1ncc(C(F)(F)F)cc1Cl	-4	1	6	-12	3	3
Cc1ccc(NCC(=O)N/N=C/c2cc(O)ccc2[N+](=O)[O-])cc1	12	·	30*	·	-1	·
O=C(COC(=O)CN1C(=O)C2CCCCC2C1=O)Nc1c(Cl)cccc1Cl (centres undefined)	·	2	0	3	-6	11
CC1CCCC(C)N1C(=O)COC(=O)c1cc(=O)[nH]c2ccccc12 (centres undefined)	·	6	0	3	·	9
CCNC(=S)NNC(=O)c1cc(-c2cccc(C)c2)nc2ccccc12	-1	32*	23	-3	1	0
CCCCCCCCCCNC(=O)CCn1[nH]c(=O)c2ccccc2c1=O	3	61*	30*	22	-1	8
O=C(Nc1ccc2c(c1)CCC2)C1CCN(c2c3c(nc4ncnn24)CCC3)CC1	-1	5	16	-4	-2	-3
CCOc1ccc(Br)cc1C1=NN(C(C)=O)C(c2ccc([N+](=O)[O-])s2)O1 (centres undefined)	·	10	·	39*	·	17
CCOCCCNC(=O)Cc1c(C(=O)O)[nH]c2ccc(Cl)cc12	-1	30*	-1	0	4	-4
N#Cc1ccc(-c2ccc(OCC(=O)NN=Cc3ccncc3)cc2)cc1	·	-2	1	3	·	5
Cc1csc(CNc2ncnc3ccc(-c4ccccc4Cl)cc23)c1	·	-6	29*	-12	·	0
O=C(Nc1cccc([N+](=O)[O-])c1)c1cc2ccccc2cc1O	5	3	34*	-4	-2	1
O=S(=O)(Nc1ccc2c(c1)nc1n2CCN(Cc2ccccc2)C1)c1ccccc1	-2	8	26*	8	-2	-8
Cc1nc(C)c(C(=O)Nc2cccc(C)c2C)s1	0	4	1	4	-2	15
CC(C)C(NC(=O)c1ccco1)C(=O)NC1CCCCCC1 (centres undefined)	-4	1	5	-9	7	4
Cc1oc(C)c2c(=O)ccc3c(c12)OC(N)=C(C#N)C3c1ccc(F)cc1 (centres undefined)	4	-2	32*	1	-4	-3
CN(c1ccc(Cl)cc1)c1cc(=O)n(C)c2ccccc12	-1	29*	2	-4	-9	1
COc1ccc(NS(=O)(=O)c2cccc(C(=O)NNC(=O)CNC(=O)c3ccccc3Cl)c2)cc1	·	-4	·	-7	·	4
CN(/N=C\c1ccc(O)c(O)c1)c1nc(-c2ccccc2)cc(-c2ccccc2)n1	21*	7	23	-12	22	-12
CN(C)c1cccc(C(=O)N2CCCC(CCC(=O)N3CCN(c4ccccn4)CC3)C2)c1 (centres undefined)	2	0	0	-2	15	1
CNC(=O)c1cc(S(=O)(=O)Nc2ccc(C)cc2C)ccc1C	0	-3	30*	0	-1	3
Cc1ccc(C)c(NS(=O)(=O)c2ccc(OCC(=O)NCC3CCCO3)cc2)c1 (centres undefined)	-6	5	28*	4	-1	2
CC(C)(C)c1ccc(-n2ncc3c2CCCC3NC(=O)CCn2cncn2)cc1 (centres undefined)	2	1	33*	3	-3	6
Cc1ccc(NC(=S)NC(=O)/C=C/c2ccco2)c(O)c1	5	3	30*	5	9	5
Cc1c(C(=O)NN2CCCCC2)nn(-c2ccc(Cl)cc2Cl)c1-c1ccc(I)cc1	-8	·	5	·	-8	·
SMILES	Fam108B inh	PAFAH1B2 inh	pPAFAH inh	PAFAH2 inh	PME-1 primary	PAFAH1B3 inh
N=c1c(S(=O)(=O)c2ccc(Br)cc2)cc2c(=O)n3ccccc3nc2n1CCN1CCOCC1	·	41*	·	6	·	-4
CN(C)CCNC(=O)c1cccc(S(=O)(=O)Nc2ccc(F)cc2)c1	-1	0	25*	-7	-4	2
Cn1nc(C(=O)Nc2c(-c3ccccc3)nc3sccn23)c2ccccc2c1=O	12	0	-2	-9	5	-7
O=C(O)c1[nH]c2ccc(Cl)cc2c1CCN1C(=O)c2ccccc2C1=O	3	84*	-1	-1	2	-3
C[C@H](CO)N1C[C@H](C)[C@@H](CN(C)C(=O)Nc2ccccc2)Oc2c(NS(=O)(=O)c3cn(C)cn3)cccc2C1=O	·	3	-7	8	·	10
CS(=O)(=O)N1CCSC1c1ccc(Br)cc1 (centres undefined)	-1	26*	2	-2	-4	7
O=C(Nc1ccc(SC(F)(F)F)cc1)c1ccccn1	-1	1	0	2	-8	-4
COc1cccc(CC(=O)Nc2cc(S(=O)(=O)N3CCOCC3)ccc2N2CCOCC2)c1	5	2	1	8	-1	15
CCC(NC(=O)c1cc(COc2cncc(Cl)c2)on1)c1ccc(C)cc1 (centres undefined)	2	28*	5	-3	-3	1
Cc1cc(OC(C)C(=O)NC(Cc2c[nH]c3ccc(O)cc23)C(=O)O)c2c(C)cc(=O)oc2c1 (centres undefined)	6	5	1	2	4	-1
CN(C)c1cccc(C(=O)OCC(=O)NCC2CCCO2)c1 (centres undefined)	1	-3	6	24	-4	-2
Cc1cccc(NC(=S)NNc2cccc(Cl)c2)c1	0	1	-2	3	2	-8
CCOc1ccc(N2CC(C(=O)OCC(=O)NCc3ccccc3)CC2=O)cc1 (centres undefined)	3	-3	27*	-2	8	-5
Cc1ccccc1OCC(=O)N1CCN(C(=O)COc2ccccc2C)CC1	0	3	4	12	1	5
CCCc1cc2c(OC(=O)CC)c(-c3ccc(C(=O)OCC)o3)c(=O)oc2cc1OC	4	19	18	67*	-80	60*
CC1CC(C)CN(C(=O)CN2C(=O)NC(c3ccccc3)(c3ccccc3)C2=O)C1 (centres undefined)	·	26*	3	-1	3	0
CCCCCCCN=CC1=C(O)CC(c2ccccc2)CC1=O (centres undefined)	-3	26*	-2	-7	-10	7
CCOC(=O)c1sc2ncn(CC(=O)Nc3cc(C)on3)c(=O)c2c1C	·	-2	2	2	2	-1
Cc1ccc(C)c(S(=O)(=O)N2CCN(C(=O)CCNS(=O)(=O)c3ccc(C)c(C)c3)CC2)c1	2	3	27*	6	13	6
C/C(=N/NC(=O)c1ccco1)c1cccnc1	-3	2	-3	-8	2	-1
CN(C)c1ccc(O)c2c1CC1CC3[C@@H](N(C)C)C(=O)C(C(N)=O)C(=O)[C@]3(O)C(=O)C1C2=O (some centres undefined)	·	8	20	3	·	16
